For nine molecules, z-score and composite z-score results are on record in PubChem BioAssay.

Calls of active or inactive are those of the source. Unless noted, the rule behind the calls is not given here.

Test [1] can be described thus: resazurin metabolic signal in HepG2 cells – cell-based, resazurin fluorescence, 24 h, PK04 Diversity Set, profiling panel (AID 1172). The conditions noted are these: HepG2 viability, higher = more signal. In general terms: Resazurin is reduced to fluorescent resorufin, in cell work by metabolically active cells.
Test [2] can be described thus: budding yeast growth changes without added modifier – OD600, strain BY4716, 24 h, basal condition, primary screen (AID 1173). The conditions noted are these: S. cerevisiae BY4716 growth, OD600, 24 h; higher = more signal, called active from +8 up or from −8 down.
Test [3] is described as follows: viability profiling in MM1S myeloma cells – cell-based, resazurin fluorescence, basal, 24 h, PK04 Diversity Set, profiling panel (AID 1174).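 Note: MM1S multiple myeloma cell line.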 The conditions noted are these: higher = more signal, called active from +8 up or from −8 down.
Test [4] concerns the target Dihydroorotate dehydrogenase (quinone), mitochondrial (Plasmodium falciparum (isolate 3D7)) (UniProt Q08210). Briefly: inhibition of P. falciparum DHODH – biochemical, C-terminal His tag, absorbance 600 nm, primary screen (AID 1175).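 Note: recombinant parasite enzyme with a five histidine tag at its C terminus.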 The conditions noted are these: PfDHODH enzyme, DCIP absorbance 600 nm; higher = more signal, called active from +8 up or from −8 down.
The nature of test [5]: inhibition of PAO1 biofilm formation – strain PAO1, LB-PBS medium, absorbance 600 nm, primary screen (AID 1176). The conditions noted are these: P. aeruginosa PAO1 growth/biofilm, A600, 12 h; higher = more signal.
Test [6] is described as follows: growth modulation of vineyard yeast isolate – strain RM11-1a, OD600, basal, 24 h, primary screen (AID 1177).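 Note: cultures grown under basal conditions with no added stressor.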 The conditions noted are these: S. cerevisiae RM11-1a growth, OD600, 24 h; higher = more signal, called active from +8 up or from −8 down.
The nature of test [7]: growth of efflux-deficient E. coli DRC39 – strain DRC39, OD650, 24 h, E. coli filamentation inducers, primary screen (AID 1178).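 Note: growth measured as culture turbidity by optical density at 650 nm.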 The conditions noted are these: E. coli DRC39 acrAB, higher = more signal, called active from +8 up or from −8 down.
A short description of test [8]: growth of efflux-deficient E. coli DRC39 – strain DRC39, OD650, 48 h, E. coli filamentation inducers, primary screen (AID 1179).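 Note: screen aims at cell division blockers that make cells filament.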 The conditions noted are these: E. coli DRC39 delta-acrAB growth, higher = more signal, called active from +8 up or from −8 down.
The nature of test [9]: viability profiling in RPMI8226 myeloma cells – cell-based, resazurin fluorescence, basal, 24 h, PK04 Diversity Set, profiling panel (AID 1180).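 Note: RPMI8826 multiple myeloma cell line at 5000 cells per well.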 The conditions noted are these: higher = more signal.
Test [10] has as its target E3 ubiquitin-protein ligase XIAP (Homo sapiens) (UniProt P98170). Kind of test: small molecules binding XIAP protein – biophysical, small-molecule microarray, fluorescence 635 nm, primary screen (AID 1181).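 Note: score merges 667 nm emission and signal to noise over triplicate slides.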 The conditions noted are these: higher = more signal.
In test [11] the test system is XIP peptide (Xip251-270) binding. Briefly: XIP fragment 251-270 binding compounds – biochemical, small-molecule microarray, fluorescence 635/667 nm, 0.1 µg/mL protein, primary screen (AID 1182). The conditions noted are these: fluorescent protein binding, 635 nm, higher = more signal, called active from +8 up or from −8 down.
Another test deals with XIP peptide (Xip251-270). Briefly: compounds binding XIP fragment 251-270 – biochemical, small-molecule microarray, fluorescence 635/667 nm, 0.5 µg/mL protein, primary screen (AID 1183). The conditions noted are these: fluorescence 635 nm, higher = more signal.
Test [12] can be described thus: blood-stage malaria parasite viability loss – strain 3D7, DAPI fluorescence, 100 nL, primary screen (AID 1184).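 Note: parasites grown inside human red blood cells in medium with human serum.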 The conditions noted are these: P. falciparum 3D7 growth, 3 d, higher = more signal.
Test [13] deals with Homeobox protein Hox-A13 (Mus musculus) (UniProt Q62424). Kind of test: disruptors of Hoxa13 oligonucleotide interaction – biochemical, fluorescence polarization, labeled oligonucleotide, primary screen (AID 1185). The conditions noted are these: Hoxa13:DNA binding, 15 min, higher = more signal, called active from +8 up or from −8 down. For orientation: In fluorescence polarisation assays a small probe gives low polarisation when free and higher when bound to something large.
Sequence of Homeobox protein Hox-A13 (Mus musculus) (Q62424 whole entry, looked up): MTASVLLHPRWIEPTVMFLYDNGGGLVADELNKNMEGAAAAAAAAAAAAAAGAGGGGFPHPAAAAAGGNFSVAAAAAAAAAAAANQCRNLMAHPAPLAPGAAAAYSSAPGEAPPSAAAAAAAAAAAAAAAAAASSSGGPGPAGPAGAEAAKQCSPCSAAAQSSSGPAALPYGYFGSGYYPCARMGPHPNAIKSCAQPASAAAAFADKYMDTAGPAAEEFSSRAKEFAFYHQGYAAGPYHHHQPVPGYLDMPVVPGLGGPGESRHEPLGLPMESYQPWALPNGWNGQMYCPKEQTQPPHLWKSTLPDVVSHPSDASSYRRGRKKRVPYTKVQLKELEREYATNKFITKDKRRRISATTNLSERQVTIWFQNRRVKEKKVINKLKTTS

The nature of test [14]: blockers of DNA damage checkpoint Chk1 activation – imaging, HeLa, hydroxyurea, phospho-Chk1 antibody, percent positive cells, primary screen (AID 1186). The conditions noted are these: hydroxyurea-induced phospho-Chk1 immunofluorescence imaging, higher = more signal.
Test [15] in a line: blockers of DNA damage checkpoint Chk1 activation – imaging, HeLa, hydroxyurea, phospho-Chk1 nuclear intensity, primary screen (AID 1187). The conditions noted are these: hydroxyurea-induced phospho-Chk1 immunofluorescence imaging, higher = more signal.

Sequence of Dihydroorotate dehydrogenase (quinone), mitochondrial (Plasmodium falciparum (isolate 3D7)) (Q08210 whole entry, looked up): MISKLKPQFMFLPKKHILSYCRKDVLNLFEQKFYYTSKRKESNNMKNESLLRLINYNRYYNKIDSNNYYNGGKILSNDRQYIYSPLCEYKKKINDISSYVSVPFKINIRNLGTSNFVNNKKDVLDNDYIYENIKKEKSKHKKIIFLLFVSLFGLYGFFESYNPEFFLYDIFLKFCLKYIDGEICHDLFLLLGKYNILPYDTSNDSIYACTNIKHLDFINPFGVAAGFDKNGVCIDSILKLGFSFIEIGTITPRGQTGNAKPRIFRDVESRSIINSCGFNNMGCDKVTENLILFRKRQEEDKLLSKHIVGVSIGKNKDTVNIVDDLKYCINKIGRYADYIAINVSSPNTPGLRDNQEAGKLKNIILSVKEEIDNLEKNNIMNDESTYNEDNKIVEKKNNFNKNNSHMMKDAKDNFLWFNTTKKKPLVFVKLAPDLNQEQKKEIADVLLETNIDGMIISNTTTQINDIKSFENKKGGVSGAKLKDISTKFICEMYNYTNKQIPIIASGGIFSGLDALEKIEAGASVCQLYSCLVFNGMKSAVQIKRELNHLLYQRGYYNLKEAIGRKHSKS
Sequence of E3 ubiquitin-protein ligase XIAP (Homo sapiens) (P98170 whole entry, looked up, the tested form may be a part): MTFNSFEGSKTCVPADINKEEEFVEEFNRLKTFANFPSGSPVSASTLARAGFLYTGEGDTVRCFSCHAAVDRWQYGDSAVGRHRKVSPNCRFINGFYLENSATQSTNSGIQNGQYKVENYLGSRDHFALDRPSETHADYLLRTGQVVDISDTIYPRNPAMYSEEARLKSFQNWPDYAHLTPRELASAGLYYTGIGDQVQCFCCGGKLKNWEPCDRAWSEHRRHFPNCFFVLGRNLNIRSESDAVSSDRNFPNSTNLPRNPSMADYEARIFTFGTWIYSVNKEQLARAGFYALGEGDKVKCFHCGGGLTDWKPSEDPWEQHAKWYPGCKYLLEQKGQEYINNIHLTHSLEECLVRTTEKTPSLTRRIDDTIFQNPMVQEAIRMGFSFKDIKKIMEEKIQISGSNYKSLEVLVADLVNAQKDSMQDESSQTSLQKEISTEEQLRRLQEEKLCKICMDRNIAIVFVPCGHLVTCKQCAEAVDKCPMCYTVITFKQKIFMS

For `CC1=C2[C@@H](CCc3ccccc3)OB(O)C[C@@H]2[C@@H]2C(=O)N(Cc3ccccc3)C(=O)[C@@H]2C1`, the z-score in test [1] was -0.819; in test [2], -4.86 (inactive); in test [3] it was -0.249 (inactive); in [5], 0.118 (inactive); in test [6], -0.849 (inactive); in [7], -0.204 (inactive). For the same molecule, the z-score is -0.225 (inactive) in test [8]; -0.26 in [9]; 1.62 in [12]; -7.81 (inactive) in [13]; 0.235 (inactive) in test [14]; 0.264 (inactive) in test [15]. The composite z-score is -1.71 (inactive) in test [4], -0.193 in test [10], 0.291 (inactive) in [11] and 0.629 in the test on XIP peptide (Xip251-270).

Take `C=CCNC(=O)[C@@H]1[C@H]2C(=O)O[C@H](c3ccccc3)[C@H](c3ccccc3)N2[C@H](c2ccc(OCCO)cc2)[C@@]12C(=O)N(C(=O)OCCOC)c1ccc(C#Cc3ccc(OC)cc3)cc12`: the z-score in [1] is -0.0068; in [2], 1.21 (inactive); in [3] it was 0.279 (inactive); in test [5], 2.08 (inactive); in [6], 2.57 (inactive); in test [7], -0.709 (inactive). Moreover, the z-score is -0.73 (inactive) in [8]; 0.725 in [9]; -2.07 in test [12]; -0.573 (inactive) in [13]; 0.0644 (inactive) in test [14]; 0.22 (inactive) in [15]. Moreover, the composite z-score in [4] is -0.0464 (inactive); in test [10], 0.102; in test [11] it was 0.448 (inactive); in the test with XIP peptide (Xip251-270), 0.589.

`CC(C)c1ccc(NN2C(C(O)c3ccc(F)cc3)C=CC3C(=O)N(c4ccccc4)C(=O)C32)cc1` (centres undefined): the z-score is -0.0361 in [1]; -2.21 (inactive) in test [2]; -1.25 (inactive) in test [3]; 1.36 (inactive) in test [5]; 0.737 (inactive) in [6]; -0.159 (inactive) in [7]. Further, the z-score was 0.127 (inactive) in test [8]; -0.895 in test [9]; -0.344 in test [12]; -1.93 (inactive) in test [13]; 0.51 (inactive) in test [14]; 0.374 (inactive) in [15]. In addition, the composite z-score in test [4] was 0.319 (inactive); in test [10], -0.226; in [11] it was 0.344 (inactive); in the test with XIP peptide (Xip251-270) it was 0.774.

`C=CC[C@]1(C(=O)N2CCCCC2)N=C(c2ccc(OCCCO)cc2)O[C@H]1c1ccccc1CN=[N+]=[N-]`: the z-score in test [1] was 0.948; in [2] it was -1.03 (inactive); in test [3], -0.398 (inactive); in [5], -0.124 (inactive); in [6], 0.0349 (inactive); in test [7], 0.552 (inactive). Further, the z-score in test [8] is 1.11 (inactive); in test [9], 0.128; in test [12], -2.57; in test [13] it was -3.9 (inactive); in test [14], -0.707 (inactive); in [15], -1.06 (inactive). The composite z-score in test [4] is -0.709 (inactive); in [10], 0.354; in [11], 0.541 (inactive); with XIP peptide (Xip251-270), 0.652.

As to `CCOC(=O)C1=CC[C@@H](c2ccccc2)N(S(=O)(=O)c2ccc(C)cc2)[C@H]1c1ccccc1`, the z-score in test [1] was -0.356; in test [2], 1.92 (inactive); in [3], -0.564 (inactive); in test [5], 0.85 (inactive); in test [6], 1.75 (inactive); in [7] it was -0.544 (inactive). In addition, the z-score in test [8] is -0.244 (inactive); in test [9], -1.33; in test [12] it was -1.67; in [13], 0.268 (inactive); in test [14], 0.339 (inactive); in test [15] it was -1.24 (inactive). Besides, the composite z-score in test [4] is 1.03 (inactive); in [10], 0.0512; in [11] it was 0.267 (inactive); in the test with XIP peptide (Xip251-270), 0.528.

Take `[N-]=[N+]=Nc1ccccc1C[C@@]1(C(N)=O)N=C(c2ccc(OCCCO)cc2)O[C@@H]1c1ccccc1N=[N+]=[N-]`: the z-score in test [1] was 0.212; in test [2], -3.3 (inactive); in [3] it was -0.902 (inactive); in test [5], 0.0405 (inactive); in [6], -0.739 (inactive); in [7], 0.891 (inactive). In addition, the z-score is -0.174 (inactive) in test [8]; -0.76 in test [9]; -2.67 in [12]; -5.05 (inactive) in test [13]; -0.0618 (inactive) in test [14]; 0.233 (inactive) in test [15]. For the same molecule, the composite z-score in test [4] was -0.652 (inactive); in [10], -0.112; in [11], 1.28 (inactive); with XIP peptide (Xip251-270), 0.763.

For `CCCC=C(CCC)[C@@H](NS(=O)(=O)CC12CCC(CC1=O)C2(C)C)c1ccc(C(=O)OC)cc1` (some centres undefined), the z-score in test [1] is 0.602; in test [2], 0.484 (inactive); in [3], 0.16 (inactive); in [5], 0.756 (inactive); in [6], -0.721 (inactive); in test [7], 0.0384 (inactive). Moreover, the z-score is -0.572 (inactive) in test [8]; -0.123 in test [9]; -0.384 in test [12]; -2.11 (inactive) in test [13]; -0.225 (inactive) in [14]; -0.276 (inactive) in test [15]. The composite z-score in [4] was -0.929 (inactive); in [10] it was -0.102; in [11], -0.341 (inactive); with XIP peptide (Xip251-270), 0.316.

Take `CC(CO)N1C(=O)[C@]2(C)C3C(=O)OCCC/C=C\[C@H]3OC23C=CCN(c2ccc(Cl)cc2)C(=O)[C@@H]13` (some centres undefined): the z-score in test [1] was -0.342; in [2] it was 0.317 (inactive); in test [3], 0.28 (inactive); in test [5], -0.264 (inactive); in test [6] it was -0.354 (inactive); in test [7] it was 0.351 (inactive). Besides, the z-score in [8] is 0.779 (inactive); in test [9], 0.499; in test [12], 0.416; in test [13], -3.59 (inactive); in test [14] it was 0.0747 (inactive); in test [15], 0.651 (inactive). In addition, the composite z-score in test [4] is -0.924 (inactive); in [10], 0.834; in [11], -0.356 (inactive); in the test with XIP peptide (Xip251-270), 0.725.

`CN(C)C(=O)[C@]1(CCC(=O)OC(C)(C)C)N=C(c2ccc(OCCCO)cc2)O[C@@H]1c1ccccc1CN=[N+]=[N-]`: the z-score in [1] is 1.52; in test [2], -0.756 (inactive); in test [3], 0.136 (inactive); in [5], -0.36 (inactive); in test [6], -0.0274 (inactive); in test [7] it was 0.0547 (inactive). Besides, the z-score was -0.0727 (inactive) in [8]; 0.471 in test [9]; -2.39 in test [12]; -4.57 (inactive) in test [13]; -0.165 (inactive) in [14]; 0.152 (inactive) in test [15]. Further, the composite z-score in [4] was -0.369 (inactive); in test [10], -0.0501; in test [11] it was 0.0464 (inactive); in the test on XIP peptide (Xip251-270) it was 0.649.
